# Source: PMC5700166
# Target: T1, GST-Ap-NF-kB RHD (Exaiptasia pallida (Aiptasia), UniProt A0A913YAJ5 2-422)
# T1 sequence: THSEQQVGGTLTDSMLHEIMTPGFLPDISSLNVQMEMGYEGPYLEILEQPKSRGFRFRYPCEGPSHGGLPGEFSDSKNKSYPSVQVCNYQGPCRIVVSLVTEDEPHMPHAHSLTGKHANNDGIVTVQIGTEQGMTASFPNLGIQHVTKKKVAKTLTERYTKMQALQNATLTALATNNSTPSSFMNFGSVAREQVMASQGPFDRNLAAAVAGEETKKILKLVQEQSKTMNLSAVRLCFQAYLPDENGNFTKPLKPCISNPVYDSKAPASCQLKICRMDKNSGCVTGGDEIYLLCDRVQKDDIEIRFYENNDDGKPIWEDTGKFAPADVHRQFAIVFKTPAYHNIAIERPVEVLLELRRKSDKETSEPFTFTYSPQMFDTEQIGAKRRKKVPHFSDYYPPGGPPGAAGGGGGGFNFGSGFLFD
# Assay: protein-binding microarray (PBM); PBM: ~300 nM protein, 6 mM HEPES pH 7.8, 80 mM KCl, 0.5 mM EDTA, 0.5 mM EGTA, 6% glycerol, 35 ng/ul poly-dIdC, 1% milk, 1 h, room temperature; Ap Aiptasia and Nv Nematostella (sea anemones) / Co Capsaspora / Aq Amphimedon (sponge) / Dm Drosophila / Hu human; RHD is the Rel homology domain; high values mean tight binding
# Conditions: dsDNA, one strand shown
row,Sequence,binding signal [z-score]
1,CCGATTAACATCAGGGGAAGATATGATGTTAATCGGGTCTTGATTCGCTTGACGCTGCTG,6.06
2,CCGATTAACATCAGAAAATCCCCTGATGTTAATCGGGTCTTGATTCGCTTGACGCTGCTG,10.4
3,CCGATTAACATCAGGATGCCCCCTGATGTTAATCGGGTCTTGATTCGCTTGACGCTGCTG,4.93
4,CCGATTAACATCAAATTTTCCCGTGATGTTAATCGGGTCTTGATTCGCTTGACGCTGCTG,4.26
5,CCGATTAACATCAGGGGAGTTACTGATGTTAATCGGGTCTTGATTCGCTTGACGCTGCTG,5.46
6,CCGATTAACATCACGGGGGATTCTGATGTTAATCGGGTCTTGATTCGCTTGACGCTGCTG,8.95
7,CCGATTAACATCAATTATTCCCCTGATGTTAATCGGGTCTTGATTCGCTTGACGCTGCTG,6.67
8,CCGATTAACATCAGGGACTGCCCTGATGTTAATCGGGTCTTGATTCGCTTGACGCTGCTG,4.31
9,CCGATTAACATCAGATTCCCCCATGATGTTAATCGGGTCTTGATTCGCTTGACGCTGCTG,8.01
10,CCGATTAACATCAAGAACTTCCCTGATGTTAATCGGGTCTTGATTCGCTTGACGCTGCTG,3.37
11,CCGATTAACATCAAATATCCCCATGATGTTAATCGGGTCTTGATTCGCTTGACGCTGCTG,6.82
12,CCGATTAACATCAGGGAATTTACTGATGTTAATCGGGTCTTGATTCGCTTGACGCTGCTG,4.29
13,CCGATTAACATCAGCGATTCCCCTGATGTTAATCGGGTCTTGATTCGCTTGACGCTGCTG,6.31
14,CCGATTAACATCAGAATATCCCCTGATGTTAATCGGGTCTTGATTCGCTTGACGCTGCTG,7.8
